Source: PubChem
SKKanGAS inh: S. pyogenes SKKanGAS growth inhibitors in kanamycin, primary screen, streptokinase expression inhibitor project, SKKanGAS strain, BacTiter-Glo luminescence. 6 h. inhibition, % at 7.5 µM. actives 1.3% (n = 300,000);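 active = mean replicate score, as percent of positive control median, at least 50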;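 also: strain carries kanamycin resistance gene driven by streptokinase promoter and grows in 40 µg/ml kanamycin; loss of luminescence reflects streptokinase promoter inhibition or plain growth inhibition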
NR3A LBD binder: binders of NR3A ligand-binding domain, primary screen, biophysical, differential scanning fluorimetry, uHTS. NR3A LBD differential scanning fluorimetry, Tm shift; 0% = protein alone, 100% = glycine-bound protein. AID 1259313, 2017. actives 2.5% (n = 340,000). Glutamate receptor ionotropic, NMDA 3A (GRIN3A) ligand-binding domain. Tm shift relative to glycine control, % at 25 µM;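 active = melting temperature shift of at least 10% of the positive control shift, at one fixed dose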
CSC inhib: cancer stem cell viability inhibitors, primary screen, luminescence; inhibition, % at 7.5 µM; cancer stem cell-like cells viability; actives 1.1% (n = 300,000); in the data active = inhibition above about 75%; tested in HMLE shEcad cells
MPTP inh: mitochondrial permeability transition pore inhibitors, primary screen, biochemical, isolated mouse mitochondria, absorbance; actives 1.4% (n = 360,000); Ca2+ swelling absorbance, 30 min; inhibition, % at 10 µM;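 active = inhibition of 50% or more, scaled per plate between neutral and stimulator controls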
Mdm2-MdmX inh: inhibitors of human Mdm2-MdmX association, primary screen, cell-based, luminescence, split luciferase, SaOS-2, uHTS | Protein Mdm4 (Homo sapiens) + E3 ubiquitin-protein ligase Mdm2 (Homo sapiens), … | SaOS-2 split-luciferase Mdm2/MdmX complementation | inhibition, % at 8 µM | actives 3% (n = 330,000);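 active = inhibition of at least 50% at 8 µM in the primary screen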
Target sequence (O15151 whole entry, looked up): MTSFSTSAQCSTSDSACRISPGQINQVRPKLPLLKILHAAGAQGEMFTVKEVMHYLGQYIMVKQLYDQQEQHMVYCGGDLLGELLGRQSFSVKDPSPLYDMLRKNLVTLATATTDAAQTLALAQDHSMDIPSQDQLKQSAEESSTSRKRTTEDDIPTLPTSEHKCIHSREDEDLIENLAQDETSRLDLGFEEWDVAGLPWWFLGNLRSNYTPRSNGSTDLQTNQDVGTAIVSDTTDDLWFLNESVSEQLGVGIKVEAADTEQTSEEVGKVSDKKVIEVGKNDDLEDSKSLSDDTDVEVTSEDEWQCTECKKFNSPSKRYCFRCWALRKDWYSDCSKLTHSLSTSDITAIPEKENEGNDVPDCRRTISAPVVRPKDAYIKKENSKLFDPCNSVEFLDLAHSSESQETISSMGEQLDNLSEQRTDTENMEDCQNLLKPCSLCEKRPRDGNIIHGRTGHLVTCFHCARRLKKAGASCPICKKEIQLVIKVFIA
Target sequence (Q00987 whole entry, looked up): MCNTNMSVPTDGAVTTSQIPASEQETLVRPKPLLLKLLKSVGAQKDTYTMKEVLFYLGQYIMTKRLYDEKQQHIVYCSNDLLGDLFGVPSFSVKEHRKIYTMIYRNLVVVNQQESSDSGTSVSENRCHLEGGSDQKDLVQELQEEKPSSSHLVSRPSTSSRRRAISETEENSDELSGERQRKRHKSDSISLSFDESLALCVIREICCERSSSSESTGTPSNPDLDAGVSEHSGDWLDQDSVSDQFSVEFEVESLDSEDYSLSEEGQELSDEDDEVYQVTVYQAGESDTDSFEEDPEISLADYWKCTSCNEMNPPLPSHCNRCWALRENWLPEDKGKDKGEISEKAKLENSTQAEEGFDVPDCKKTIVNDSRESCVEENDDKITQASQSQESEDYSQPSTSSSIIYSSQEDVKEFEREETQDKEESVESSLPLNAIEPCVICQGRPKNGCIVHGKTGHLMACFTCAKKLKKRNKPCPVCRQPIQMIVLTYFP
Beta cell apopt: inhibitors of cytokine-induced beta cell apoptosis, primary screen, luminescence; AID 435005, 2010; protection from apoptosis, % (concentration not given with the values); INS-1E cytokine-induced death, ATP luminescence, 48 h; percent of positive-control rescue, neutral wells zero; actives 0.8% (n = 300,000);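 active = Every replicate reaches about 75%, or at least half do and their mean reaches it too, limit read from the data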;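 also: higher means more ATP so stronger rescue from cytokine killing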
Mdm2 MdmX conf: Mdm2-MdmX complex disruptors, retested hits, confirmation, luminescence, single concentration; Mdm2-MdmX binding, luminescent assay; inhibition, % at 8 µM; shares compounds with Mdm2-MdmX inh; actives 55% (n = 10,000); in the data active = inhibition above about 40%
Full FLuc ctr: full-length luciferase signal inhibition, confirmation, counter-screen for Mdm2/MdmX interaction inhibitor project, cell-based, single concentration, SaOS-2; shares compounds with Mdm2-MdmX inh; SaOS-2 full-length luciferase counterscreen, luminescence; inhibition, % at 8 µM; actives 77% (n = 6,200); AID 504607, 2011;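 active = mean inhibition at 8 µM reaching about 37%, which flags the compound as non-specific, limit read from the data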;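 also: p53-null SaOS-2 cells with luciferase driven by a doxycycline-inducible promoter; compound on cells about two nights before reading with doxycycline added after day one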
Each line names hits and unclear results; the compound was inactive in the other large screens (follow-up assays come after a bar, where shown). Compounds with a hit are over-represented: about 6.9% of the library has one in this group of screens.

CC(=O)Nc1cccc(NC(=O)c2cc(-c3cccnc3)nc3ccc(Br)cc23)c1	Mdm2-MdmX inh 68 | Mdm2 MdmX conf 73 | Full FLuc ctr 90
O=c1c2cn[nH]c2nc(SCc2cc(=O)n3cc(Br)ccc3n2)n1-c1ccc(Br)cc1	none (no result: CSC inhib)
Cc1ccc(CNC(=O)C(=O)NCC2CCCN2S(=O)(=O)c2cccs2)cc1 (stereo not given)	none
N#Cc1cc2nc(O)c(O)nc2cc1[N+](=O)[O-]	none (no result: SKKanGAS inh)
COc1ccc(NC(=O)CN(C)C(=O)CCNC(=O)c2ccccc2OC)cc1	none
O=C1NC(=Nc2cccnc2)S/C1=C/c1ccc(F)cc1	Mdm2-MdmX inh 51.5 | Mdm2 MdmX conf inactive
Cc1cc(C(=O)N/N=C/c2ccc(Cl)c([N+](=O)[O-])c2)c(C)n1-c1ccc(F)cc1	Mdm2-MdmX inh 96 | Mdm2 MdmX conf 83 | Full FLuc ctr 45
CCOc1ccc(Cc2nnc(SCC(=O)Nc3ccc(OC)cc3)n(N)c2=O)cc1	none (no result: CSC inhib)
CCN(CC(=O)Nc1ccccc1C(F)(F)F)C(=O)Cc1ccccc1	none
CCOc1cc(CNCCc2ccc(S(N)(=O)=O)cc2)ccc1OCc1ccc(Cl)cc1	Mdm2-MdmX inh 100, Beta cell apopt 105 | Mdm2 MdmX conf 68 | Full FLuc ctr 65
CCOc1ccc(N(CC(=O)Nc2ccccc2OCC)S(=O)(=O)c2c(C)noc2C)cc1	Mdm2-MdmX inh 65.3 | Mdm2 MdmX conf 61.8 | Full FLuc ctr 89.8
CCc1cccc(CC)c1NC(=O)COC(=O)Cc1ccsc1	none
COc1ccccc1OC(C)C(=O)Nc1ccccc1C(=O)NCC1CCCO1 (stereo not given)	none (no result: SKKanGAS inh)
CCCCCCCCCCOC(=O)Cn1c(COc2ccc(Cl)cc2)[n+](C)c2ccccc21	SKKanGAS inh 108, NR3A LBD binder 21, CSC inhib 109, Mdm2-MdmX inh 78, Beta cell apopt 122 | Mdm2 MdmX conf 74 | Full FLuc ctr 59
O=C(c1ccc(-c2ccc([N+](=O)[O-])cc2)o1)N1CCCCC1	none
N=c1c2c(ncn1Cc1ccco1)Oc1ccc3ccccc3c1C2c1ccccc1 (stereo not given)	CSC inhib 102.1, Mdm2-MdmX inh 86.0 (no result: Beta cell apopt) | Mdm2 MdmX conf 55.6 | Full FLuc ctr 49.2
CCOC(=O)[C@H]1[C@H]2COc3ccc(OC)cc3[C@@H]2N2C(=O)c3cc(OC)c(OC)cc3NC(=O)[C@@]12C	none (no result: SKKanGAS inh)
COc1ccc(Cl)cc1C(=O)NNC(=O)c1cccc([N+](=O)[O-])c1	none
CCOc1cc(NC(=O)CCl)c(OCC)cc1NC(=O)CCl	Mdm2-MdmX inh 96 | Mdm2 MdmX conf 80 | Full FLuc ctr 60
Cc1ccc(-c2ccc(/C=N\NC(=O)c3cc4c(ccc5ccccc54)o3)o2)cc1[N+](=O)[O-]	Mdm2-MdmX inh 94 | Mdm2 MdmX conf inactive
O=[N+]([O-])c1ccc(N/N=C/c2cn(-c3ccccc3)nc2-c2ccccc2)cc1	NR3A LBD binder 40.8, Mdm2-MdmX inh 57.4 | Mdm2 MdmX conf inactive | Full FLuc ctr 52.2
Cc1nc2ccccn2c1C(=O)/C=C/c1cccc([N+](=O)[O-])c1	CSC inhib 88, Mdm2-MdmX inh 99, Beta cell apopt 102 | Mdm2 MdmX conf 97 | Full FLuc ctr inactive
CSc1cccc(NC(=O)CCCOc2ccccc2)c1	none
COc1cccc(-c2nn(C)c3sc(C(=O)NCc4ccco4)cc23)c1	Mdm2-MdmX inh 61 | Mdm2 MdmX conf 40 | Full FLuc ctr 69
COc1ccc(N(Cc2cc(=O)[nH]c3ccccc23)C(=O)CCl)cc1	Mdm2-MdmX inh 100 | Mdm2 MdmX conf 79 | Full FLuc ctr 63
COc1ccccc1NS(=O)(=O)c1cc([N+](=O)[O-])ccc1N/N=C/c1c[nH]c2ccccc12	NR3A LBD binder 22.8, Mdm2-MdmX inh 71.8 | Mdm2 MdmX conf inactive
COC(=O)c1cccc(NC(=O)c2cccnc2)c1	none
O=S(=O)(c1ccc(Cl)cc1)c1snnc1-c1ccccc1	CSC inhib 108, Mdm2-MdmX inh 98 | Mdm2 MdmX conf 80 | Full FLuc ctr 56
Cc1cccc(NC(=S)NCc2ccccc2Cl)c1C	none
CCCNC(=O)COC(=O)c1ccccc1C(=O)c1ccc(Cl)c([N+](=O)[O-])c1	Mdm2-MdmX inh 98 | Mdm2 MdmX conf 88 | Full FLuc ctr 52
N/C(=N\c1nc2ccccc2o1)NC(=O)c1ccccc1	none
COc1ccc(C(=O)Nc2ccncc2)c(OC)c1	none (no result: CSC inhib)
CCOc1ccccc1N1CCN(c2nc3ccccc3nc2C(C#N)C(=O)OC)CC1 (stereo not given)	Mdm2-MdmX inh 71.1 | Mdm2 MdmX conf inactive
Cc1nn(CCCC(=O)NC2CCC(C)CC2)c(=O)c2nn(-c3ccccc3)c(C)c12 (stereo not given)	none
CN(C)c1ccc(/C=N/NC(=O)CN2CCCCC2)cc1Br	none
N#CC(C(=O)CCN1C(=O)C2CC=CCC2C1=O)c1nc2ccccc2[nH]1 (stereo not given)	none (no result: CSC inhib)
COC(=O)c1ccc2c(=O)n(CCCCCC(=O)N3CCN(c4ccc(F)cc4)CC3)c(=O)[nH]c2c1	Mdm2-MdmX inh 67.1 | Mdm2 MdmX conf inactive
Cn1c(C(=O)NCc2cccs2)cc2oc3ccccc3c21	Mdm2-MdmX inh 77.4 | Mdm2 MdmX conf 72.4 | Full FLuc ctr inactive
O=C(/C=C/c1cccnc1)c1cc(F)ccc1O	none
Cc1ccc(C)c(CN2CCC(CNC(=O)Nc3ccc(Br)cc3F)CC2)c1	Mdm2-MdmX inh 56 | Mdm2 MdmX conf 44 | Full FLuc ctr 69
O=C(OCc1c(-c2ccccc2)ncc2ccccc12)c1ccc(C(F)(F)F)cc1	Mdm2-MdmX inh 78.4 (no result: SKKanGAS inh) | Mdm2 MdmX conf inactive
Cc1nc(SCC(=O)NCCN2C(=O)CSC2=O)nc(C)c1C	none (no result: SKKanGAS inh)
O=C(NNC(=O)c1ccccc1Cl)c1cc2cc(OC(F)(F)F)ccc2[nH]1	none (no result: CSC inhib, Beta cell apopt)
CC(C)c1ccc(N(CC(=O)NCc2ccco2)C(=O)CCC(=O)Nc2ccccn2)cc1	none
CC(C)c1ccccc1NC(=O)Cn1c(/C=C/c2ccccc2)nc2ccccc21	none (no result: MPTP inh)
Cc1cc(NC(c2cccnc2)c2ccc3cccnc3c2O)no1 (stereo not given)	Mdm2-MdmX inh 74, Beta cell apopt 104 (no result: CSC inhib) | Mdm2 MdmX conf 68 | Full FLuc ctr 40
N=C1SCC(=O)N1c1ncc(Cc2ccccc2Cl)s1	none (no result: CSC inhib, Mdm2-MdmX inh, Beta cell apopt)
COc1ccc(/C=N/n2cnc3c([nH]c4ccc(F)cc43)c2=O)cc1CSc1ccccn1	Mdm2-MdmX inh 94 | Mdm2 MdmX conf inactive
CCOC(=O)c1cc2ccccc2n1C1CCN(CCc2ccccc2)CC1	none (no result: SKKanGAS inh, NR3A LBD binder, CSC inhib, Mdm2-MdmX inh, Beta cell apopt)
NC(=O)c1cccn1-c1ncc(C(F)(F)F)cc1Cl	none
CC(=O)NC(c1ccc(C(C)C)cc1)c1ccc2cccnc2c1O (stereo not given)	CSC inhib 109, Mdm2-MdmX inh 81, Beta cell apopt 90 | Mdm2 MdmX conf 83 | Full FLuc ctr inactive
COc1cccc(Nc2nc(N)nc(CCl)n2)c1	none
NS(=O)(=O)c1ccc(N/N=C/c2ccccn2)c([N+](=O)[O-])c1	none
CCC(Sc1nc(N)cc(=O)[nH]1)C(=O)Nc1cc(C)on1 (stereo not given)	none
